# Reference: PubChem BioAssay (NCI)
# About 79,000 compounds went through this panel and 15% of them were active in at least one assay; those are over-represented in the sample as a whole. Unmarked numbers belong to inactive results. Active and inactive are the calls of the source. Rule as the data show it: active = growth inhibition above about 70%; inactive = the rest.
# Legend:
# [1] = NCI Yeast Anticancer Drug Screen. Data for the rad52 strain (AID 147);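 also: 0% = growth of vehicle-treated control cultures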; details: S. cerevisiae rad52 mutant growth inhibition, hits give high values
# Procedure, shortened: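 Yeast strain carrying a DNA damage repair alteration was exposed to test compounds. Growth inhibition was measured relative to vehicle-treated controls.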
# [2] = NCI Yeast Anticancer Drug Screen. Data for the wt1 strain (AID 149);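 also: 0% = growth of vehicle-treated wt1 cultures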; details: S. cerevisiae wt1 strain (SPY 50644) growth inhibition, hits give high values
# Procedure, shortened: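 Growth inhibition read against vehicle controls after compound exposure of the wt1 yeast strain.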
# [3] = NCI Yeast Anticancer Drug Screen. Data for the rad50EPP+ strain (AID 151);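 also: 0% = growth of vehicle-treated control cultures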; details: S. cerevisiae rad50 mutant strain, hits give high values
# Procedure, shortened: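 Yeast strain carrying rad50 alteration (rad50EPP+) exposed to compounds; growth inhibition measured relative to vehicle-treated controls.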
# [4] = NCI Yeast Anticancer Drug Screen. Data for the mgt1 strain (AID 153); details: S. cerevisiae mgt1 mutant growth inhibition, hits give high values
# Procedure, shortened: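 Yeast mgt1 strain (DNA repair/cell-cycle alteration panel) exposed to compounds; growth inhibition measured relative to vehicle-treated controls.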
# [5] = NCI Yeast Anticancer Drug Screen. Data for the rad50 strain (AID 155);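 also: 0% = growth of vehicle-only cultures of the same strain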; details: S. cerevisiae rad50 strain growth inhibition, hits give high values
# Procedure, shortened: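 Readout: growth inhibition relative to vehicle-treated cultures. Compound exposure was carried out in a genetically defined yeast strain deficient in DNA damage repair.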
# [6] = NCI Yeast Anticancer Drug Screen. Data for the mec2-1 strain (AID 157); details: S. cerevisiae mec2-1 strain, hits give high values
# Procedure, shortened: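 mec2-1 yeast strain, carrying an alteration in DNA damage repair or cell cycle control, was exposed to compounds; growth inhibition was measured relative to vehicle-treated controls.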
# [7] = NCI Yeast Anticancer Drug Screen. Data for the rad14 strain (AID 159);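 also: 0% = growth of vehicle-treated control cultures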; details: S. cerevisiae rad14 strain growth inhibition, hits give high values
# Procedure, shortened: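 Growth inhibition vs vehicle controls; genetically altered yeast strain (DNA damage repair defect) treated with test compounds.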
# [8] = NCI Yeast Anticancer Drug Screen. Data for the sgs1 mgt1 strain (AID 161);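 also: 0% = growth of cultures given vehicle only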; details: S. cerevisiae sgs1 mgt1 strain, hits give high values
# Procedure, shortened: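 Yeast cells carrying a defined DNA-repair defect were exposed to test compounds. Growth inhibition was measured relative to vehicle-treated controls.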
# [9] = NCI Yeast Anticancer Drug Screen. Data for the CLN2oe strain (AID 163);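 also: 0% = growth of vehicle-only control cultures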; details: S. cerevisiae CLN2oe strain, hits give high values
# Procedure, shortened: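 Yeast cells carrying a defined cell-cycle control alteration were exposed to test compounds. Growth inhibition was scored against vehicle-treated control cultures.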
# [10] = NCI Yeast Anticancer Drug Screen. Data for the cln2 rad14 strain (AID 165);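 also: 0% = growth equal to vehicle treated cultures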; details: S. cerevisiae cln2 rad14 strain, hits give high values
# Procedure, shortened: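 Yeast carrying cln2 and rad14 alterations (cell cycle control and DNA damage repair) were exposed to compounds. Growth inhibition was measured against vehicle-treated controls.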
# [11] = NCI Yeast Anticancer Drug Screen. Data for the bub3 strain (AID 167); details: S. cerevisiae bub3 mutant strain, hits give high values
# Procedure, shortened: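 Readout: yeast growth inhibition, expressed relative to vehicle-only wells. The test organism is a mutant strain from a panel with lesions in DNA repair or checkpoint genes.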
# [12] = NCI Yeast Anticancer Drug Screen. Data for the wt2 strain (AID 169);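 also: 0% = growth of vehicle-treated yeast cultures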; details: S. cerevisiae wt2 strain growth inhibition, hits give high values
# Procedure, shortened: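 Yeast cells were exposed to test compounds, and growth inhibition was measured relative to vehicle-treated controls.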
# [13] = NCI Yeast Anticancer Drug Screen. Data for the mlh1 strain (AID 171);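 also: 0% = growth of vehicle-treated control cultures of the same strain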; details: S. cerevisiae mlh1 strain growth inhibition, hits give high values
# Procedure, shortened: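 Yeast carrying a defined genetic alteration in DNA damage repair or cell cycle control were exposed to test compounds. Growth inhibition was measured relative to vehicle-treated controls.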
# [14] = NCI Yeast Anticancer Drug Screen. Data for the sgs1 strain (AID 173);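 also: 0% = growth of vehicle-only control cultures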; details: S. cerevisiae sgs1 mutant, hits give high values
# Procedure, shortened: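 Yeast mutant strains carrying defined defects in DNA damage repair or cell cycle control were exposed to test compounds. Growth inhibition was scored against vehicle-treated controls.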
# [15] = NCI Yeast Anticancer Drug Screen. Data for the mlh1 rad18 strain (AID 175); details: S. cerevisiae mlh1 rad18 strain growth inhibition, hits give high values
# Procedure, shortened: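 Growth inhibition of the yeast strain was measured after compound exposure and expressed relative to vehicle-treated controls. The strain carries defined defects in DNA damage repair.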
# [16] = NCI Yeast Anticancer Drug Screen. Data for the rad18 strain (AID 177); details: S. cerevisiae rad18 mutant growth inhibition, hits give high values
# Procedure, shortened: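 Yeast carrying a defined DNA damage repair alteration were exposed to compounds. Growth inhibition was expressed relative to vehicle-treated controls.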
# [17] = at 5.0 µM (retest, dose inferred, filed as 0.5)
# [18] = at 50.0 µM (retest, dose inferred, filed as 5.0)
structure (smiles),measurement,setting,value
CC(/C=C/c1ccc([N+](=O)[O-])o1)=N/N1CC(CN2CCOCC2)OC1=O (stereo unspecified),growth inhibition,[1]; at 1.2 µM,-5%
same,growth inhibition,[1]; at 3.7 µM,5%
same,growth inhibition,[1]; at 11.0 µM,48%
same,growth inhibition,[1]; at 33.0 µM,94% (active)
same,growth inhibition,[1]; at 100.0 µM,98% (active)
same,growth inhibition,[2]; at 1.2 µM,2%
same,growth inhibition,[2]; at 3.7 µM,11%
same,growth inhibition,[2]; at 11.0 µM,36%
same,growth inhibition,[2]; at 33.0 µM,66%
same,growth inhibition,[2]; at 100.0 µM,96% (active)
same,growth inhibition,[3]; at 1.2 µM,-4%
same,growth inhibition,[3]; at 3.7 µM,4%
same,growth inhibition,[3]; at 11.0 µM,34%
same,growth inhibition,[3]; at 33.0 µM,58%
same,growth inhibition,[3]; at 100.0 µM,76% (active)
same,growth inhibition,[4]; at 1.2 µM,-2%
same,growth inhibition,[4]; at 3.7 µM,-4%
same,growth inhibition,[4]; at 11.0 µM,12%
same,growth inhibition,[4]; at 33.0 µM,30%
same,growth inhibition,[4]; at 100.0 µM,85% (active)
same,growth inhibition,[5]; at 1.2 µM,-9%
same,growth inhibition,[5]; at 3.7 µM,-6%
same,growth inhibition,[5]; [17],9%
same,growth inhibition,[5]; at 11.0 µM,35%
same,growth inhibition,[5]; at 33.0 µM,90% (active)
same,growth inhibition,[5]; [18],90% (active)
same,growth inhibition,[5]; at 50.0 µM,91.8% (active)
same,growth inhibition,[5]; at 100.0 µM,97% (active)
same,growth inhibition,[6]; at 1.2 µM,2%
same,growth inhibition,[6]; at 3.7 µM,0%
same,growth inhibition,[6]; [17],7%
same,growth inhibition,[6]; at 11.0 µM,1%
same,growth inhibition,[6]; at 33.0 µM,29%
same,growth inhibition,[6]; [18],90% (active)
same,growth inhibition,[6]; at 50.0 µM,55.6%
same,growth inhibition,[6]; at 100.0 µM,94% (active)
same,growth inhibition,[7]; at 1.2 µM,4%
same,growth inhibition,[7]; at 3.7 µM,10%
same,growth inhibition,[7]; at 11.0 µM,55%
same,growth inhibition,[7]; at 33.0 µM,90% (active)
same,growth inhibition,[7]; at 100.0 µM,99% (active)
same,growth inhibition,[8]; [17],22%
same,growth inhibition,[8]; [18],93% (active)
same,growth inhibition,[8]; at 50.0 µM,91.3% (active)
same,growth inhibition,[9]; at 1.2 µM,-9%
same,growth inhibition,[9]; at 3.7 µM,-9%
same,growth inhibition,[9]; at 11.0 µM,-2%
same,growth inhibition,[9]; at 33.0 µM,44%
same,growth inhibition,[9]; at 100.0 µM,90% (active)
same,growth inhibition,[10]; [17],6%
same,growth inhibition,[10]; [18],90% (active)
same,growth inhibition,[10]; at 50.0 µM,53.5%
same,growth inhibition,[11]; at 1.2 µM,-6%
same,growth inhibition,[11]; at 3.7 µM,-3%
same,growth inhibition,[11]; [17],3%
same,growth inhibition,[11]; at 11.0 µM,2%
same,growth inhibition,[11]; at 33.0 µM,27%
same,growth inhibition,[11]; [18],87% (active)
same,growth inhibition,[11]; at 50.0 µM,41.8%
same,growth inhibition,[11]; at 100.0 µM,94% (active)
same,growth inhibition,[12]; at 1.2 µM,-3%
same,growth inhibition,[12]; at 3.7 µM,11%
same,growth inhibition,[12]; at 11.0 µM,49%
same,growth inhibition,[12]; at 33.0 µM,79% (active)
same,growth inhibition,[12]; at 100.0 µM,98% (active)
same,growth inhibition,[13]; at 1.2 µM,-14%
same,growth inhibition,[13]; at 3.7 µM,-6%
same,growth inhibition,[13]; at 11.0 µM,-2%
same,growth inhibition,[13]; at 33.0 µM,42%
same,growth inhibition,[13]; at 100.0 µM,91% (active)
same,growth inhibition,[14]; at 1.2 µM,-8%
same,growth inhibition,[14]; at 3.7 µM,3%
same,growth inhibition,[14]; at 11.0 µM,69%
same,growth inhibition,[14]; at 33.0 µM,93% (active)
same,growth inhibition,[14]; at 100.0 µM,97% (active)
same,growth inhibition,[15]; [17],63%
same,growth inhibition,[15]; [18],95% (active)
same,growth inhibition,[15]; at 50.0 µM,93.5% (active)
same,growth inhibition,[16]; at 1.2 µM,24%
same,growth inhibition,[16]; at 3.7 µM,89% (active)
same,growth inhibition,[16]; at 11.0 µM,97% (active)
same,growth inhibition,[16]; at 33.0 µM,97% (active)
same,growth inhibition,[16]; at 100.0 µM,98% (active)
c1cc(-c2sc(-c3ccncc3)c(-c3ccncc3)c2-c2ccncc2)ccn1,growth inhibition,[1]; at 1.2 µM,4%
same,growth inhibition,[1]; at 3.7 µM,17%
same,growth inhibition,[1]; at 11.0 µM,63%
same,growth inhibition,[1]; at 33.0 µM,91% (active)
same,growth inhibition,[1]; at 100.0 µM,97% (active)
same,growth inhibition,[2]; at 1.2 µM,2%
same,growth inhibition,[2]; at 3.7 µM,-1%
same,growth inhibition,[2]; at 11.0 µM,0%
same,growth inhibition,[2]; at 33.0 µM,12%
same,growth inhibition,[2]; at 100.0 µM,58%
same,growth inhibition,[3]; at 1.2 µM,5%
same,growth inhibition,[3]; at 3.7 µM,18%
same,growth inhibition,[3]; at 11.0 µM,34%
same,growth inhibition,[3]; at 33.0 µM,68%
same,growth inhibition,[3]; at 100.0 µM,82% (active)
same,growth inhibition,[4]; at 1.2 µM,0%
same,growth inhibition,[4]; at 3.7 µM,2%
same,growth inhibition,[4]; at 11.0 µM,2%
same,growth inhibition,[4]; at 33.0 µM,25%
same,growth inhibition,[4]; at 100.0 µM,87% (active)
same,growth inhibition,[5]; at 1.2 µM,10%
same,growth inhibition,[5]; at 3.7 µM,19%
same,growth inhibition,[5]; [17],12%
same,growth inhibition,[5]; at 11.0 µM,69%
same,growth inhibition,[5]; at 33.0 µM,90% (active)
same,growth inhibition,[5]; [18],81% (active)
same,growth inhibition,[5]; at 50.0 µM,96.3% (active)
same,growth inhibition,[5]; at 100.0 µM,96% (active)
same,growth inhibition,[6]; at 1.2 µM,3%
same,growth inhibition,[6]; at 3.7 µM,3%
same,growth inhibition,[6]; [17],-5%
same,growth inhibition,[6]; at 11.0 µM,11%
same,growth inhibition,[6]; at 33.0 µM,46%
same,growth inhibition,[6]; [18],0%
same,growth inhibition,[6]; at 50.0 µM,21.1%
same,growth inhibition,[6]; at 100.0 µM,93% (active)
same,growth inhibition,[7]; at 1.2 µM,3%
same,growth inhibition,[7]; at 3.7 µM,-4%
same,growth inhibition,[7]; at 11.0 µM,5%
same,growth inhibition,[7]; at 33.0 µM,26%
same,growth inhibition,[7]; at 100.0 µM,75% (active)
same,growth inhibition,[8]; [17],-5%
same,growth inhibition,[8]; [18],50%
same,growth inhibition,[8]; at 50.0 µM,46.8%
same,growth inhibition,[9]; at 1.2 µM,-7%
same,growth inhibition,[9]; at 3.7 µM,1%
same,growth inhibition,[9]; at 11.0 µM,-1%
same,growth inhibition,[9]; at 33.0 µM,25%
same,growth inhibition,[9]; at 100.0 µM,89% (active)
same,growth inhibition,[10]; [17],-48%
same,growth inhibition,[10]; [18],5%
same,growth inhibition,[10]; at 50.0 µM,45.6%
same,growth inhibition,[11]; at 1.2 µM,1%
same,growth inhibition,[11]; at 3.7 µM,7%
same,growth inhibition,[11]; [17],-12%
same,growth inhibition,[11]; at 11.0 µM,25%
same,growth inhibition,[11]; at 33.0 µM,54%
same,growth inhibition,[11]; [18],18%
same,growth inhibition,[11]; at 50.0 µM,51.1%
same,growth inhibition,[11]; at 100.0 µM,89% (active)
same,growth inhibition,[12]; at 1.2 µM,0%
same,growth inhibition,[12]; at 3.7 µM,0%
same,growth inhibition,[12]; at 11.0 µM,0%
same,growth inhibition,[12]; at 33.0 µM,17%
same,growth inhibition,[12]; at 100.0 µM,79% (active)
same,growth inhibition,[13]; at 1.2 µM,7%
same,growth inhibition,[13]; at 3.7 µM,4%
same,growth inhibition,[13]; at 11.0 µM,7%
same,growth inhibition,[13]; at 33.0 µM,16%
same,growth inhibition,[13]; at 100.0 µM,92% (active)
same,growth inhibition,[14]; at 1.2 µM,3%
same,growth inhibition,[14]; at 3.7 µM,7%
same,growth inhibition,[14]; at 11.0 µM,15%
same,growth inhibition,[14]; at 33.0 µM,42%
same,growth inhibition,[14]; at 100.0 µM,77% (active)
same,growth inhibition,[15]; [17],2%
same,growth inhibition,[15]; [18],46%
same,growth inhibition,[15]; at 50.0 µM,79.7% (active)
